# The entries come from a sample that favours hits as a whole.
# RE007 growth inh – qHTS Assay for Inhibitors of the HIV-1 protein Vpr. S. pombe RE007 Vpr strain, BacTiter-Glo ATP luminescence, 24 h. AID 651644, 2012. Potency, µM (highest dose often 92.2 µM), without a hit: at the highest dose activity change, negative = less growth, hits mostly inhibitors. 360,000 compounds, 0.21% hits; active = well fitted falling curve with a large enough effect; inconclusive = small, poorly fitted or top-dose-only effect; inactive = no such curve, though single readings can be large or run the other way; also: potency is read from the fitted curve at half-maximal effect; % is scaled to controls: 0 for no effect and ±100 for the full control effect; nearly all actives have a fitted effect of over 50% in size
#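 Fission yeast strain RE007, carrying one chromosomally integrated HIV-1 vpr copy, was seeded at OD 0.01 in PMG+AL medium with 23 nL pinned compound. After 24 h at 30 °C and 99% humidity, viability was read by BacTiter-Glo luminescence.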
# FBPA Giardia inh – qHTS Assay for Inhibitors of Fructose-1,6-bisphosphate Aldolase from Giardia Lamblia; A8B2U2; purified Giardia FBPA; Potency, µM (doses to about 59.6 µM), without a hit: at the highest dose activity, negative = inhibition, most hits filed as inhibitors; 290,000 compounds, 0.71% hits; AID 2451, 2010; also: potency is read from the fitted curve at half-maximal effect; % is scaled to controls: 0 for no effect and ±100 for the full control effect; nearly all actives have a fitted effect of over 55% in size
#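 40 nM FBPA preincubated 10 min at RT with compound (up to 57.5 uM final), then substrate plus GAPDH/TPI/NAD/arsenate coupling and diaphorase/resazurin added. Fluorescence read after 20 min at RT, 525/598 nm.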
# CHX counter – Cycloheximide Counterscreen for Small Molecule Inhibitors of Shiga Toxin; cell reporter, cycloheximide protein synthesis inhibition counterscreen; max response, %; 300,000 compounds, 12% hits; AID 2314, 2010; in the data active = max response mostly above about 13%, no sharp cut-off; inactive = mostly below about 14%; also: read at 38.3 µM for the half of the compounds with a filed dose; 0% is about no effect
# Shiga toxin inh – A qHTS for Small Molecule Inhibitors of Shiga Toxin. Vero cells, Shiga toxin protein synthesis inhibition reporter. inhibition, % at 38.7 µM. 290,000 compounds, 9.2% hits; in the data active = inhibition mostly above about 28%, no sharp cut-off; inactive = mostly below about 43%; also: 0% is about no effect
# Tb PYK inh – qHTS of Trypanosoma Brucei Inhibitors | pyruvate kinase (Trypanosoma brucei), Q57TT1 | TbPYK enzyme, Kinase-Glo Plus ATP luminescence, 45 min | Potency, µM (titrated, usually from 76.8 µM), inactives show at the top dose activity, negative = inhibition, hits mostly inhibitors | 410,000 compounds, 0.12% hits | AID 624173, 2012; also: potency is read from the fitted curve at half-maximal effect; % is scaled to controls: 0 for no effect and ±100 for the full control effect; nearly all actives have a fitted effect of over 50% in size
#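 T. brucei PYK with substrate was exposed to pin-transferred compounds across a concentration series, then started with 130 uM ADP (final). After 45 min at room temperature, Kinase-Glo Plus luminescence was read, normalized and curve-fitted.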
# LmPK inh – qHTS Assay for Inhibitors of Leishmania Mexicana Pyruvate Kinase (LmPK); 290,000 compounds, 0.37% hits; purified LmPK, Kinase-Glo ATP luminescence, 1 h; Potency, µM (doses to about 57.5 µM), without a hit: top-dose activity change, negative = inhibition, most hits filed as inhibitors; Q27686; also: potency is read from the fitted curve at half-maximal effect; % is scaled to controls: 0 for no effect and ±100 for the full control effect
# Target sequence (Q27686 whole entry, looked up): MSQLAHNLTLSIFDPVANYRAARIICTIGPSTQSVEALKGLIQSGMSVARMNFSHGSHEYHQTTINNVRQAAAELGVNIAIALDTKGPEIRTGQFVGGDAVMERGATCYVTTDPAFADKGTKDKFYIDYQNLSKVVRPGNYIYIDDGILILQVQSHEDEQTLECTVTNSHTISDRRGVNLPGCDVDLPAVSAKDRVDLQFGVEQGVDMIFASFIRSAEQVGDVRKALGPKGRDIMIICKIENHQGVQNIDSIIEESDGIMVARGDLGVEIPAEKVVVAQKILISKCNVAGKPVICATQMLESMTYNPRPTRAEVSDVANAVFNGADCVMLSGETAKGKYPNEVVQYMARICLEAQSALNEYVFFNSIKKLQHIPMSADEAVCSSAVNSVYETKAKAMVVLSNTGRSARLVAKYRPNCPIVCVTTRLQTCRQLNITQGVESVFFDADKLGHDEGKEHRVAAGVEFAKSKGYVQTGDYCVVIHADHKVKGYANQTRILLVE
#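 Kinase-Glo luminescence read after 1 h RT reaction of 0.1 nM LmPK with 0.5 mM PEP and 0.1 mM ADP. Activity scaled between uninhibited and enzyme-free controls.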
# Active calls of the source: *; ? = inconclusive; . = no result shown; [ ] = remark or other dose. Unless noted, calls follow the shape of the dose curve; as a rule, active = well fitted curve in the direction sought with a large enough effect; inconclusive = small, poorly fitted or top-dose-only effect, or another doubt; inactive = no such curve, though single readings can be large; an effect the other way counts as inactive or inconclusive.
SMILES,RE007 growth inh,FBPA Giardia inh,CHX counter,Shiga toxin inh,Tb PYK inh,LmPK inh
COc1cccc2sc(NC(=O)c3ccc(S(=O)(=O)N4CCC(C)CC4)cc3)nc12,.,.,.,.,-7%,.
CC(/C=C/c1ccccc1F)=N\NC(=O)C(C)C,.,1%,35*,42*,-8%,2%
CCc1nn(CC(=O)Nc2cccc(C(C)=O)c2)c(=O)c2cc3sccc3n12,.,.,.,.,-3%,.
COc1ccc(CCNC(=O)C2CC(c3cccc([N+](=O)[O-])c3)=NO2)cc1 (centres undefined),-6%,10%,47*,160*,-4%,-8%
CC(=O)Oc1ccc(Cl)cc1/C=C/c1cc(OC(C)=O)c2ccccc2n1,.,-7%,20*,34*,.,-1%
Oc1ccccc1-c1nnc(-c2ccc(C(F)(F)F)cc2)o1,7%,-1%,35*,20,-5%,-3%
Cc1ccc(NC(=O)CSc2nccn2C)cc1S(=O)(=O)N1CCOCC1,1%,-17%,-1,-8,-5%,1%
COC(=O)c1cc(C(=O)OC)n(Cc2ccc(C)cc2)c1C,11%,-11%,8,57,-3%,14%
CC(=O)N(Cc1ccccc1)Cc1cn(CCC#N)nc1-c1cccc([N+](=O)[O-])c1,-15%,4%,-3,-5,-4%,3%
CC1CCN(C(=O)CNC(=O)c2cccc(OC(F)F)c2)CC1,0%,5%,18*,49*,1%,-2%
Cc1ccccc1CS(=O)(=O)Cc1ccc(C(=O)NCCc2ccccc2)o1,2%,25%,23*,12,0%,1%
O=C(COC(=O)c1ccccc1Br)NCC1CCCCC1,23%,.,.,.,2%,.
O=C(COC(=O)c1ccccc1NCCO)NCCC1=CCCCC1,8%,.,.,.,0%,.
CCOc1ccc(N(CC)C(=O)c2cc3c(s2)-c2ccccc2OC3)cc1,.,.,.,.,-2%,.
CCCn1cc(S(=O)(=O)c2cc(C)ccc2C)c(=O)c2cc(F)c(N3CCN(CC)CC3)cc21,.,.,.,.,-6%,.
CCC(=O)N1CCCc2cc(S(=O)(=O)N3CCC(C(=O)Nc4ccccc4CC)CC3)ccc21,.,.,.,.,-1%,.
O=C(/C=C/c1ccco1)N1CCN(c2ncccn2)CC1,-9%,-1%,19*,92*,-8%,-4%
O=C(NCCCN1CCCC1=O)Nc1ccccc1F,10%,-3%,19*,37*,-2%,-6%
O=C(NCc1ccc(OC(F)(F)F)cc1)C1CC(c2ccccc2[N+](=O)[O-])=NO1 (centres undefined),10%,20%,2,-12,-3%,2%
CCCNC(=O)c1[nH]c(C)c(C(C)=O)c1C,4%,21%,6,4,0%,3%
O=C(O)Cc1cccc(-c2cc(CCCCCCc3ccc(O[C@H]4O[C@H](CO)[C@@H](O)[C@H](O)[C@@H]4O)c(-c4cccc(CC(=O)O)c4)c3)ccc2O[C@H]2O[C@H](CO)[C@@H](O)[C@H](O)[C@@H]2O)c1,.,.,.,.,3%,.
COc1ccc2c(c1)c1c(c(=O)n(-c3ccccc3)c(=O)n1CC(=O)Nc1ccc(F)cc1)n2C,.,.,.,.,0%,.
N#Cc1c(N2CCOCC2)nsc1-c1ccccc1,-9%,11%,40*,75*,-1%,-1%
[O-]c1c[n+](-c2ccc(-[n+]3cc([O-])on3)cc2)no1,-7%,?,21*,40,-4%,-3%
Cn1nnc(NC(=S)NC(=O)c2ccco2)n1,-7%,1.3µM*,8,7,-27%,-1%
SMILES,RE007 growth inh,FBPA Giardia inh,CHX counter,Shiga toxin inh,Tb PYK inh,LmPK inh
COc1ccc(C(=O)N/N=C/c2ccc(OC)c(CN3CCCc4ccccc43)c2)cc1,6%,-14%,9.4*,1,-2%,4%
CC1=NOC(=O)/C1=C\c1ccc(-c2cccc(Cl)c2)o1,?,-19%,26,14,-17%,4%
COc1ccccc1NC(=O)CCNS(=O)(=O)c1ccc2c(c1)CCCC(=O)N2,.,.,.,.,-3%,.
O=C(NCCc1ccc(F)cc1)C1CCCCC1,22%,2%,24*,42,2%,-4%
COc1ccc(OC)c(C(=O)CSc2nnnn2C)c1,2%,-6%,4,18,-10%,0%
COc1ccc2nc(NC(=O)c3cccc(-c4cc5ccccc5oc4=O)c3)sc2c1,0%,-1%,34*,43*,-1%,3%
O=c1c2ccccc2nnn1-c1ccc(Br)cc1,-3%,0%,44*,97*,0%,4%
COc1ccc(OC)c(NC(=O)CSc2ccnc(=O)[nH]2)c1,.,.,.,.,1%,.
CCn1c(SCC(=O)c2ccccc2)nnc1-c1ccoc1C,-6%,-12%,21*,50*,7%,2%
CCOc1ccc(C2C(C(=O)c3ccco3)=C(O)C(=O)N2CCCn2ccnc2)cc1OCC (centres undefined),2%,-29%,-4,-3,0%,6%
Cc1c(C(=O)O)cccc1-c1ccc(C=O)o1,14%,-3%,35*,54*,-10%,-1%
CCN(/C=N/c1sc2c(c1C#N)CCCCC2)CC,-22%,1%,52*,67*,-2%,-6%
Cc1sc(N/N=C/c2ccco2)nc1-c1ccccc1,-9%,-11%,27*,91*,-1%,3%
O=[N+]([O-])c1ccc2oc(C3CCCCC3)nc2c1,0%,2%,29*,76*,-2%,-8%
O=C(Nc1ccc(Nc2ccccc2)cc1)Nc1ccccc1Cl,-10%,-8%,41*,97*,-10%,-15%
O=C(NC(=S)Nc1ccc2oc(=O)ccc2c1)c1cc2ccccc2o1,-7%,3%,-3,-6,1%,-2%
CCn1c(=O)cc(SCC(=O)NCc2ccc(F)cc2Cl)c2ccccc21,.,.,.,.,1%,.
O=C(COC(=O)CNS(=O)(=O)c1ccc(F)c(F)c1F)NC1CC1,-23%,.,.,.,-10%,.
CCOC(=O)C1(Cc2ccccc2)CCCN(C(=O)c2ccc(-n3ccnc3)cc2)C1 (centres undefined),-22%,.,26*,42*,1%,0%
O=C(OCc1ccco1)c1ccc2c(c1)N(Cc1ccc([N+](=O)[O-])cc1)C(=O)c1ccccc1S2,.,.,.,.,0%,.
CCOC(=O)C1(Cc2ccccc2)CCCN(C(=O)C=C(C)C)C1 (centres undefined),1%,0%,24*,86*,2%,1%
CCc1ccc(OC(=O)CSc2nnc(-c3ccc4c(c3)OCO4)o2)cc1,.,.,.,.,-1%,.
COc1ccccc1C1/C(=C(\O)c2ccc3c(c2)OCCO3)C(=O)C(=O)N1CCCn1ccnc1 (centres undefined),-8%,-12%,32*,72*,-2%,0%
O=C(O)[C@H]1CCCN1,.,-17%,-5,0,.,.
O=C(NNC(=O)c1ccc(Cl)cc1Cl)c1csc(-c2cccnc2)n1,-5%,0%,19*,22,1%,4%
CCCCN(C)Cc1c(C)[nH]c2ccc(C)cc2c1=O,-18%[3.69 µM],11%,-3,-2,.,3%
